We go through 13 sequences from paper PMC11006913.

Test in all cases: PBM; 200 nM protein, PBS
Common to all, as to conditions: dsDNA, one strand shown

Assay [1] addresses NKX2-5 (Homo sapiens, UniProt P52952 125-210, R139K).
Assay [2] has as its target T1, NKX2-4 (Homo sapiens, UniProt Q9H2Z4 175-261, P217L).
T1 sequence: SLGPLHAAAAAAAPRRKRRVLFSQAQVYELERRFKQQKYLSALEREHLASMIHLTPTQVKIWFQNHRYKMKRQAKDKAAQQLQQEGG

For assay [3], the target named is T2, NKX2-4 (Homo sapiens, UniProt Q9H2Z4 175-261, T231S).
T2 sequence: T1 sequence with L43P, T57S

The target in assay [4] is T3, NKX2-4 (Homo sapiens, UniProt Q9H2Z4 175-261).
T3 sequence: T1 sequence with L43P

Assay [5] addresses T4, NKX2-4 (Homo sapiens, UniProt Q9H2Z4 175-261, R246Q).
T4 sequence: T1 sequence with L43P, R72Q

Assay [6] addresses T5, NKX2-6 (Homo sapiens, UniProt A6NCS4 118-204, F151L).
T5 sequence: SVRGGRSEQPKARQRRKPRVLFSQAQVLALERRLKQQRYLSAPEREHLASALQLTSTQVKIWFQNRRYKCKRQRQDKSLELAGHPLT

In assay [7] the target is NKX2-5 (Homo sapiens, UniProt P52952 125-210).
NKX2-5 (Homo sapiens, UniProt P52952 125-210), sequence (P52952 125-210): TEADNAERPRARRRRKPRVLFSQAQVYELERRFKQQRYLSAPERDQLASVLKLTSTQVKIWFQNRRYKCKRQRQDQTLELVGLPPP
Assay [8] addresses T6, NKX2-6 (Homo sapiens, UniProt A6NCS4 118-204, R150C).
T6 sequence: T5 sequence with R33C, L34F

The target in assay [9] is NKX3-2 (Homo sapiens, UniProt P78367 192-278, P234S).
NKX3-2 (Homo sapiens, UniProt P78367 192-278, P234S), sequence (P78367 192-278 P234S): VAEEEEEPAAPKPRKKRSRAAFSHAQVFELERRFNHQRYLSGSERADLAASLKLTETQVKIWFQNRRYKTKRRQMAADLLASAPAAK
Assay [10] deals with NKX3-2 (Homo sapiens, UniProt P78367 192-278).
NKX3-2 (Homo sapiens, UniProt P78367 192-278), sequence (P78367 192-278): as the sequence (P78367 192-278 P234S) above, with S43P counted along it
For assay [11], the target named is T7, NKX2-6 (Homo sapiens, UniProt A6NCS4 118-204).
T7 sequence: T5 sequence with L34F

The target in the next assay is PRRX1 (Homo sapiens, UniProt P54821 80-166, F113S).
PRRX1, sequence (P54821 80-166 F113S): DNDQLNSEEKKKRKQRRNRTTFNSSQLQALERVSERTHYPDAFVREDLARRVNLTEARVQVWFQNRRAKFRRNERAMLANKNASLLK
Assay [12] addresses T8, VENTX (Homo sapiens, UniProt O95231 78-163, R121Q).
T8 sequence: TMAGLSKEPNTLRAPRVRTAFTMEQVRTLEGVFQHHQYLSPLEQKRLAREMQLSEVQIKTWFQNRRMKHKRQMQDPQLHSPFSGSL

Assay [13] deals with T9, VENTX (Homo sapiens, UniProt O95231 78-163).
T9 sequence: T8 sequence with Q44R

Assay [14] concerns the target T10, VENTX (Homo sapiens, UniProt O95231 78-163, Y115F).
T10 sequence: T8 sequence with Y38F, Q44R

For assay [15], the target named is HOXA2 (Homo sapiens, UniProt O43364 129-215, R185T).
HOXA2 (Homo sapiens, UniProt O43364 129-215, R185T), sequence (O43364 129-215 R185T): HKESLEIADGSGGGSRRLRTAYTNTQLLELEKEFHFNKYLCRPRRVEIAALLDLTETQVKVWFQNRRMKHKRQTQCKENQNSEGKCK
The target in assay [16] is HOXA2 (Homo sapiens, UniProt O43364 129-215, R185K).
HOXA2 (Homo sapiens, UniProt O43364 129-215, R185K), sequence (O43364 129-215 R185K): as the sequence (O43364 129-215 R185T) above, with T57K counted along it
Assay [17] deals with HOXA2 (Homo sapiens, UniProt O43364 129-215, Y150S).
HOXA2 (Homo sapiens, UniProt O43364 129-215, Y150S), sequence (O43364 129-215 Y150S): as the sequence (O43364 129-215 R185T) above, with Y22S, T57R counted along it
Assay [18] addresses HOXA2 (Homo sapiens, UniProt O43364 129-215).

Substitutions are numbered along the chain they refer to.

NKX2-5 (Homo sapiens, UniProt P52952 125-210, R139K), sequence (P52952 125-210 R139K): as the sequence (P52952 125-210) above, with R15K counted along it
HOXA2 (Homo sapiens, UniProt O43364 129-215), sequence (O43364 129-215): as the sequence (O43364 129-215 R185T) above, with T57R counted along it

In the case of ACTTGAGA, the binding signal with NKX2-5 [1] is 12.3 upbm affinity estimate (log intensity, higher = more binding, comparable within an allelic series); in the assay with NKX2-4 [2] it was 12.6 upbm affinity estimate (log intensity, higher = more binding, comparable within an allelic series); with NKX2-4 [3], 12.9 upbm affinity estimate (log intensity, higher = more binding, comparable within an allelic series); in the assay with NKX2-4 [4], 12.4 upbm affinity estimate (log intensity, higher = more binding, comparable within an allelic series); with NKX2-4 [5], 13.1 upbm affinity estimate (log intensity, higher = more binding, comparable within an allelic series); with NKX2-6 [6], 10.7 upbm affinity estimate (log intensity, higher = more binding, comparable within an allelic series). Also, in the assay with NKX2-5 [7], the binding signal was 12.2 upbm affinity estimate (log intensity, higher = more binding, comparable within an allelic series).
For the sequence CAAGTACC, the binding signal was 12.5 upbm affinity estimate (log intensity, higher = more binding, comparable within an allelic series) with NKX2-5 [1]; 12.4 upbm affinity estimate (log intensity, higher = more binding, comparable within an allelic series) with NKX2-4 [2]; 12.8 upbm affinity estimate (log intensity, higher = more binding, comparable within an allelic series) in the assay with NKX2-4 [3]; 12.4 upbm affinity estimate (log intensity, higher = more binding, comparable within an allelic series) with NKX2-4 [4]; 11.6 upbm affinity estimate (log intensity, higher = more binding, comparable within an allelic series) with NKX2-6 [8]; 12.9 upbm affinity estimate (log intensity, higher = more binding, comparable within an allelic series) with NKX2-4 [5]. Moreover, the binding signal is 12.5 upbm affinity estimate (log intensity, higher = more binding, comparable within an allelic series) in the assay with NKX3-2 [9]; 12.3 upbm affinity estimate (log intensity, higher = more binding, comparable within an allelic series) with NKX2-5 [7]; 12.6 upbm affinity estimate (log intensity, higher = more binding, comparable within an allelic series) with NKX3-2 [10].
Regarding ATACTTGA, the binding signal in the assay with NKX2-5 [1] was 12.4 upbm affinity estimate (log intensity, higher = more binding, comparable within an allelic series); with NKX2-4 [2] it was 12.6 upbm affinity estimate (log intensity, higher = more binding, comparable within an allelic series); with NKX2-4 [3], 13 upbm affinity estimate (log intensity, higher = more binding, comparable within an allelic series); in the assay with NKX2-4 [4] it was 12.5 upbm affinity estimate (log intensity, higher = more binding, comparable within an allelic series); in the assay with NKX2-6 [8], 11.6 upbm affinity estimate (log intensity, higher = more binding, comparable within an allelic series); with NKX2-6 [11], 13.5 upbm affinity estimate (log intensity, higher = more binding, comparable within an allelic series). Also, the binding signal with NKX2-4 [5] was 13.2 upbm affinity estimate (log intensity, higher = more binding, comparable within an allelic series); with NKX2-6 [6] it was 10.7 upbm affinity estimate (log intensity, higher = more binding, comparable within an allelic series); in the assay with NKX2-5 [7] it was 12.3 upbm affinity estimate (log intensity, higher = more binding, comparable within an allelic series).
AGTCCGGG: the binding signal was 9.14 upbm affinity estimate (log intensity, higher = more binding, comparable within an allelic series) with NKX2-5 [1]; 9.61 upbm affinity estimate (log intensity, higher = more binding, comparable within an allelic series) in the assay with NKX2-4 [2]; 9.48 upbm affinity estimate (log intensity, higher = more binding, comparable within an allelic series) with NKX2-4 [3]; 9.52 upbm affinity estimate (log intensity, higher = more binding, comparable within an allelic series) in the assay with NKX2-4 [4]; 9.63 upbm affinity estimate (log intensity, higher = more binding, comparable within an allelic series) with NKX2-4 [5]; 9.09 upbm affinity estimate (log intensity, higher = more binding, comparable within an allelic series) with NKX2-5 [7].
Consider CCACTCGA, for which the binding signal was 12.5 upbm affinity estimate (log intensity, higher = more binding, comparable within an allelic series) with NKX2-5 [1]; 12.6 upbm affinity estimate (log intensity, higher = more binding, comparable within an allelic series) with NKX2-4 [2]; 13.1 upbm affinity estimate (log intensity, higher = more binding, comparable within an allelic series) with NKX2-4 [3]; 12.4 upbm affinity estimate (log intensity, higher = more binding, comparable within an allelic series) in the assay with NKX2-4 [4]; 11.6 upbm affinity estimate (log intensity, higher = more binding, comparable within an allelic series) with NKX2-6 [8]; 13.1 upbm affinity estimate (log intensity, higher = more binding, comparable within an allelic series) with NKX2-4 [5]. Further, the binding signal in the assay with NKX2-5 [7] is 12.2 upbm affinity estimate (log intensity, higher = more binding, comparable within an allelic series).
For the sequence CGTGCACG, the binding signal with NKX2-5 [1] is 8.84 upbm affinity estimate (log intensity, higher = more binding, comparable within an allelic series); with PRRX1 it was 9.62 upbm affinity estimate (log intensity, higher = more binding, comparable within an allelic series); with NKX2-5 [7] it was 8.84 upbm affinity estimate (log intensity, higher = more binding, comparable within an allelic series).
On to ATCGGTGG, for which the binding signal with NKX2-5 [1] was 8.85 upbm affinity estimate (log intensity, higher = more binding, comparable within an allelic series); with NKX2-4 [2] it was 9.32 upbm affinity estimate (log intensity, higher = more binding, comparable within an allelic series); with NKX2-4 [3], 9.63 upbm affinity estimate (log intensity, higher = more binding, comparable within an allelic series); with NKX2-4 [4], 9.38 upbm affinity estimate (log intensity, higher = more binding, comparable within an allelic series); with NKX2-4 [5], 9.32 upbm affinity estimate (log intensity, higher = more binding, comparable within an allelic series); in the assay with NKX2-5 [7], 8.79 upbm affinity estimate (log intensity, higher = more binding, comparable within an allelic series).
For CTCTTAAG, the binding signal is 12.3 upbm affinity estimate (log intensity, higher = more binding, comparable within an allelic series) in the assay with NKX2-5 [1]; 12.5 upbm affinity estimate (log intensity, higher = more binding, comparable within an allelic series) in the assay with NKX2-4 [2]; 12.7 upbm affinity estimate (log intensity, higher = more binding, comparable within an allelic series) with NKX2-4 [3]; 12.3 upbm affinity estimate (log intensity, higher = more binding, comparable within an allelic series) in the assay with NKX2-4 [4]; 13.5 upbm affinity estimate (log intensity, higher = more binding, comparable within an allelic series) in the assay with NKX2-6 [11]; 12.9 upbm affinity estimate (log intensity, higher = more binding, comparable within an allelic series) with NKX2-4 [5]. For the same sequence, the binding signal in the assay with NKX2-6 [6] is 10.6 upbm affinity estimate (log intensity, higher = more binding, comparable within an allelic series); in the assay with NKX2-5 [7] it was 12.3 upbm affinity estimate (log intensity, higher = more binding, comparable within an allelic series).
AAGTGCCC: the binding signal with NKX2-5 [1] was 12.4 upbm affinity estimate (log intensity, higher = more binding, comparable within an allelic series); in the assay with NKX2-4 [2], 12.5 upbm affinity estimate (log intensity, higher = more binding, comparable within an allelic series); with NKX2-4 [3], 12.8 upbm affinity estimate (log intensity, higher = more binding, comparable within an allelic series); in the assay with NKX2-4 [4] it was 12.3 upbm affinity estimate (log intensity, higher = more binding, comparable within an allelic series); with NKX2-6 [8], 11.6 upbm affinity estimate (log intensity, higher = more binding, comparable within an allelic series); in the assay with NKX2-4 [5], 13 upbm affinity estimate (log intensity, higher = more binding, comparable within an allelic series). The binding signal in the assay with NKX2-6 [6] is 10.8 upbm affinity estimate (log intensity, higher = more binding, comparable within an allelic series); with NKX3-2 [9], 12.9 upbm affinity estimate (log intensity, higher = more binding, comparable within an allelic series); in the assay with NKX2-5 [7], 12.4 upbm affinity estimate (log intensity, higher = more binding, comparable within an allelic series); in the assay with NKX3-2 [10], 12.9 upbm affinity estimate (log intensity, higher = more binding, comparable within an allelic series).
On to ACACTTCA, for which the binding signal was 12.3 upbm affinity estimate (log intensity, higher = more binding, comparable within an allelic series) with NKX2-5 [1]; 12.6 upbm affinity estimate (log intensity, higher = more binding, comparable within an allelic series) in the assay with NKX2-4 [2]; 13 upbm affinity estimate (log intensity, higher = more binding, comparable within an allelic series) with NKX2-4 [3]; 12.5 upbm affinity estimate (log intensity, higher = more binding, comparable within an allelic series) with NKX2-4 [4]; 13.3 upbm affinity estimate (log intensity, higher = more binding, comparable within an allelic series) with NKX2-6 [11]; 13.1 upbm affinity estimate (log intensity, higher = more binding, comparable within an allelic series) with NKX2-4 [5]. Also, the binding signal in the assay with NKX2-6 [6] was 10.8 upbm affinity estimate (log intensity, higher = more binding, comparable within an allelic series); with NKX2-5 [7] it was 12.3 upbm affinity estimate (log intensity, higher = more binding, comparable within an allelic series).
In the case of CCTCTTAA, the binding signal with NKX2-5 [1] was 12.3 upbm affinity estimate (log intensity, higher = more binding, comparable within an allelic series); with NKX2-4 [2] it was 12.4 upbm affinity estimate (log intensity, higher = more binding, comparable within an allelic series); with NKX2-4 [3] it was 12.7 upbm affinity estimate (log intensity, higher = more binding, comparable within an allelic series); with NKX2-4 [4], 12.3 upbm affinity estimate (log intensity, higher = more binding, comparable within an allelic series); with NKX2-6 [11], 13.4 upbm affinity estimate (log intensity, higher = more binding, comparable within an allelic series); with NKX2-4 [5], 12.9 upbm affinity estimate (log intensity, higher = more binding, comparable within an allelic series). Further, the binding signal with NKX2-6 [6] is 10.5 upbm affinity estimate (log intensity, higher = more binding, comparable within an allelic series); in the assay with NKX2-5 [7] it was 12.3 upbm affinity estimate (log intensity, higher = more binding, comparable within an allelic series).
Regarding ACGGCCTG, the binding signal was 8.92 upbm affinity estimate (log intensity, higher = more binding, comparable within an allelic series) with NKX2-5 [1]; 9.73 upbm affinity estimate (log intensity, higher = more binding, comparable within an allelic series) with NKX2-4 [2]; 9.59 upbm affinity estimate (log intensity, higher = more binding, comparable within an allelic series) in the assay with NKX2-4 [3]; 9.65 upbm affinity estimate (log intensity, higher = more binding, comparable within an allelic series) with NKX2-4 [4]; 9.71 upbm affinity estimate (log intensity, higher = more binding, comparable within an allelic series) in the assay with NKX2-4 [5]; 8.81 upbm affinity estimate (log intensity, higher = more binding, comparable within an allelic series) with NKX2-5 [7].
Regarding CACGGGCC, the binding signal was 8.73 upbm affinity estimate (log intensity, higher = more binding, comparable within an allelic series) with NKX2-5 [1]; 7.96 upbm affinity estimate (log intensity, higher = more binding, comparable within an allelic series) with VENTX [12]; 8.01 upbm affinity estimate (log intensity, higher = more binding, comparable within an allelic series) in the assay with VENTX [13]; 7.92 upbm affinity estimate (log intensity, higher = more binding, comparable within an allelic series) with VENTX [14]; 6.97 upbm affinity estimate (log intensity, higher = more binding, comparable within an allelic series) with HOXA2 [15]; 10.1 upbm affinity estimate (log intensity, higher = more binding, comparable within an allelic series) with HOXA2 [16]. Moreover, the binding signal with HOXA2 [17] was 10.3 upbm affinity estimate (log intensity, higher = more binding, comparable within an allelic series); with HOXA2 [18], 6.84 upbm affinity estimate (log intensity, higher = more binding, comparable within an allelic series); in the assay with NKX2-5 [7], 8.71 upbm affinity estimate (log intensity, higher = more binding, comparable within an allelic series).
